One experiment has as its system RARa:RXR (NR concentration 270 nM, RXRa partner concentration 90 nM). Description: PBM binding z-score (relative to random genomic background probes); higher = stronger binding; sequences stand for … in GC…GCGATTGACAGCGTAGAATGAAGG
In outline:
(§1)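 Each nuclear receptor dimer, without ligand, was incubated for 1 h on custom Agilent 4×180K protein-binding microarrays. Binding was detected with antibodies against each partner (one per run), and scanned fluorescence was regression-normalized. The binding z-scores are referenced to random human genomic background probes.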
On to GCTAGCAGGCCATTTGAGTCACTCAATGACGGGC, for which the PBM binding z-score is -0.381.

TAGCCTAGGTCATTCAGGGGCCAGTATAGAAAGC yielded a PBM binding z-score of 2.74.

The sequence ATCTCTAGTTAAAGTTCAGTGAAAGATCGATAGA showed a PBM binding z-score of 1.41.

As for ATATGTAGGTTAGCTGGGTTCATTCAGACTAGGC, the PBM binding z-score worked out at 2.56.

Take TCTATTAGTTCATTAGGGCAACCGAAACAGCGGA: the PBM binding z-score was 1.2.

For CCTGCTAGGTCATGGTCCGCTAATCTACAGTATG, the PBM binding z-score is 2.09.

Turning to TGTAGCAGGCCAGAGGGTCACTCAAGAGGTACGG, the PBM binding z-score was found to be 2.51.

Turning to CGAACTAGGTCAGAACAAGACAGTGAAGGATGAT, the PBM binding z-score was 0.614.

In turn, ATCTCTAGGTAACAAGTTGAGTGAAAGAGAGGAC yielded a PBM binding z-score of 0.445.

AGTCAAAGCTCAGGACGAGGTAACGTAAAGCACG registered a PBM binding z-score of 0.159.

In turn, ACTAGTTGGTCAGCTGAGGTCAGACACAATTCGG came in with a PBM binding z-score of 2.75.

CCTTACGGGTCACGCGGTTATAGCACGACGAGCG gave a PBM binding z-score of 4.59.

Sequence TCTTGTAGAGCAAGCAGGTTAAGAAAGCCTGAGT came in with a PBM binding z-score of -0.225.

Turning to ATACCAAGGGGATCGTGAGGTCGTTGATACTAAC, the PBM binding z-score was 1.52.

AGTCAAAGTTCAGGTCGAGGTAACGTAAAGCACG had a PBM binding z-score of 3.43.

As for CCAGACAGGTGAGAAGGTAACCCAGCCTCGATTA, the PBM binding z-score is 0.417.

In the case of CCTAGCAGGCCAATCTGGGTCACTCAAGGCTTGA, the PBM binding z-score stood at 1.17.

In turn, TCATATAGGTACAGGTGAAAGTCGAACGATATGA gave a PBM binding z-score of 0.718.

Regarding CAAACTAGGTCAAGGACAAAGTCGGTTTGTGCCA, the PBM binding z-score was determined as 1.91.

In the case of TCAAATAGGTAATACAGGTGAAAGTCGGCATCTA, the PBM binding z-score came out at 0.82.

In the case of GCTTGTAGATCGAGGTTAAGAAAGACTAAGCTAA, the PBM binding z-score was determined as 1.03.

Consider ACTATTAGTTCAGACGAGGGCAACCGATAGGTTG, for which the PBM binding z-score turned out to be 0.878.

AATATTAGTTGAGACGAGGGCAACCGATAGGTTG: the PBM binding z-score was found to be 1.4.

Consider GCATATAGGTAATACAAGGTGATAGTCCGATTGT, for which the PBM binding z-score stood at 0.688.

CCTACTGGTCCACGAAAGGTCATTGATTCAGTGA had a PBM binding z-score of 5.86.

Regarding GCGAGTGGGGCATCAGCAGGTTACCATAACTTAA, the PBM binding z-score was 0.531.

Regarding AGAATGAGGTTGTTAAGATCAGGGAATTGCGGTC, the PBM binding z-score was 0.0989.

Sequence TCCAGCAGGCCAGAGGGTCACTCAAGAGGTACGG showed a PBM binding z-score of 2.3.

As to GCTTGTAGATAAAGGTTAAGAAAGACTAAGCTAA, the PBM binding z-score was determined as 1.62.

In turn, CAGCCTAGGTCTGGGCCAGTATAGGAGGAACGTT came in with a PBM binding z-score of -0.724.

CCTAGTTGGTCGAGGTCACACACGCTATAGGTAC returned a PBM binding z-score of 5.08.

As for ACTCGGAGCACAAAGGTCAGAGCTACGCCAGTGA, the PBM binding z-score was determined as 4.5.

As to TCATATAGGTAAAAGGTGAAAGTCGGTGTGGTAA, the PBM binding z-score was 3.73.

In turn, CCTCGGAGGCCAGAAGGTCAGAGCTGTCCGCTTT gave a PBM binding z-score of 2.12.

TATACAGGGTCAAAGGCCCGAGTACGAATGTCGA came in with a PBM binding z-score of 4.41.

In turn, CGTCCAAGGTCAATGCTCGGTCAGTGAAAGCATT displayed a PBM binding z-score of 5.12.

TCTATTACTTGAAGGGCAACCGACGAGTCCGTTT displayed a PBM binding z-score of 1.02.

CCGAGTAGTTTATGGGGCATTCAGGCAACGGTGA: the PBM binding z-score is -0.101.

The sequence TCGAGTAGATTAGTCGGGGCATTCAGCCAACATA registered a PBM binding z-score of -0.389.

CGTCCAAGATCAGCAGGTCAGTGAAAGCGACGTG registered a PBM binding z-score of 0.583.

A further experiment concerns RARa homodimer (NR concentration 270 nM). The experiment is described as above. In outline: as §1
With GCTAGCAGGCCATTTGAGTCACTCAATGACGGGC, the PBM binding z-score was -1.15.

Consider TAGCCTAGGTCATTCAGGGGCCAGTATAGAAAGC, for which the PBM binding z-score is -0.372.

Take ATCTCTAGTTAAAGTTCAGTGAAAGATCGATAGA: the PBM binding z-score amounted to 2.45.

In the case of ATATGTAGGTTAGCTGGGTTCATTCAGACTAGGC, the PBM binding z-score stood at 1.06.

Regarding TCTATTAGTTCATTAGGGCAACCGAAACAGCGGA, the PBM binding z-score was 1.45.

CCTGCTAGGTCATGGTCCGCTAATCTACAGTATG yielded a PBM binding z-score of -0.439.

In the case of TGTAGCAGGCCAGAGGGTCACTCAAGAGGTACGG, the PBM binding z-score is -0.395.

In turn, CGAACTAGGTCAGAACAAGACAGTGAAGGATGAT had a PBM binding z-score of 0.172.

Turning to ATCTCTAGGTAACAAGTTGAGTGAAAGAGAGGAC, the PBM binding z-score came out at 1.29.

On to AGTCAAAGCTCAGGACGAGGTAACGTAAAGCACG, for which the PBM binding z-score is -0.547.

For ACTAGTTGGTCAGCTGAGGTCAGACACAATTCGG, the PBM binding z-score amounted to 0.218.

As for CCTTACGGGTCACGCGGTTATAGCACGACGAGCG, the PBM binding z-score was 0.82.

In the case of TCTTGTAGAGCAAGCAGGTTAAGAAAGCCTGAGT, the PBM binding z-score is -0.639.

For the sequence ATACCAAGGGGATCGTGAGGTCGTTGATACTAAC, the PBM binding z-score was -0.222.

As to AGTCAAAGTTCAGGTCGAGGTAACGTAAAGCACG, the PBM binding z-score came to 1.49.

Regarding CCAGACAGGTGAGAAGGTAACCCAGCCTCGATTA, the PBM binding z-score is 0.439.

The sequence CCTAGCAGGCCAATCTGGGTCACTCAAGGCTTGA yielded a PBM binding z-score of -0.672.

In turn, TCATATAGGTACAGGTGAAAGTCGAACGATATGA had a PBM binding z-score of 0.84.

CAAACTAGGTCAAGGACAAAGTCGGTTTGTGCCA yielded a PBM binding z-score of -0.478.

TCAAATAGGTAATACAGGTGAAAGTCGGCATCTA had a PBM binding z-score of 1.66.

Consider GCTTGTAGATCGAGGTTAAGAAAGACTAAGCTAA, for which the PBM binding z-score worked out at 0.293.

With ACTATTAGTTCAGACGAGGGCAACCGATAGGTTG, the PBM binding z-score came to 0.72.

For AATATTAGTTGAGACGAGGGCAACCGATAGGTTG, the PBM binding z-score turned out to be 2.43.

The sequence GCATATAGGTAATACAAGGTGATAGTCCGATTGT returned a PBM binding z-score of 0.359.

CCTACTGGTCCACGAAAGGTCATTGATTCAGTGA displayed a PBM binding z-score of 2.86.

Take GCGAGTGGGGCATCAGCAGGTTACCATAACTTAA: the PBM binding z-score was -0.613.

Regarding AGAATGAGGTTGTTAAGATCAGGGAATTGCGGTC, the PBM binding z-score was -0.0651.

The sequence TCCAGCAGGCCAGAGGGTCACTCAAGAGGTACGG came in with a PBM binding z-score of -0.207.

Sequence GCTTGTAGATAAAGGTTAAGAAAGACTAAGCTAA came in with a PBM binding z-score of 0.598.

Sequence CAGCCTAGGTCTGGGCCAGTATAGGAGGAACGTT showed a PBM binding z-score of -0.886.

CCTAGTTGGTCGAGGTCACACACGCTATAGGTAC: the PBM binding z-score stood at 1.8.

With ACTCGGAGCACAAAGGTCAGAGCTACGCCAGTGA, the PBM binding z-score was determined as 0.544.

The sequence TCATATAGGTAAAAGGTGAAAGTCGGTGTGGTAA came in with a PBM binding z-score of 2.49.

In turn, CCTCGGAGGCCAGAAGGTCAGAGCTGTCCGCTTT came in with a PBM binding z-score of -0.274.

TATACAGGGTCAAAGGCCCGAGTACGAATGTCGA: the PBM binding z-score came to 0.102.

Regarding CGTCCAAGGTCAATGCTCGGTCAGTGAAAGCATT, the PBM binding z-score turned out to be 0.202.

Sequence TCTATTACTTGAAGGGCAACCGACGAGTCCGTTT yielded a PBM binding z-score of 1.4.

With CCGAGTAGTTTATGGGGCATTCAGGCAACGGTGA, the PBM binding z-score is -0.193.

As for TCGAGTAGATTAGTCGGGGCATTCAGCCAACATA, the PBM binding z-score is -0.665.

On to CGTCCAAGATCAGCAGGTCAGTGAAAGCGACGTG, for which the PBM binding z-score was -0.407.

These data come from the supplement of paper PMC6555819.
